Laboratory results from PMC5540273 (PLoS ONE, 2017).
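Also: KINOMEscan kinase panel screen.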

The compounds below were run on PRKX. Conditions: concentration: 1 μM, replicates: in singlicate; n = 1.
In the case of `COC(=O)Nc1nc2cc(Oc3ccc(NC(=O)Nc4cc(C(F)(F)F)ccc4F)cn3)ccc2[nH]1.Cl.Cl` [GW681170], the “%Inh” value is reported as 0%. For `Fc1ccc(-c2ncn(C3CCNCC3)c2-c2ccnc(Oc3ccc(-c4ccccc4)cc3)n2)cc1` [SB-245391], the “%Inh” value was 0%. With `Cc1ccc(C)c(NC(=O)NC2CCN(c3ccnc(Nc4ccc(F)cc4)n3)C2)c1` (centres unmarked) [GSK1379720] the “%Inh” value was 4%. With `CSc1cccc2c(-c3ccncn3)c(-c3ccc(F)cc3)nn12` [GW514786] the “%Inh” value was 16%. For `Oc1cc(Nc2ccnc3cc(I)ccc23)ccc1F` [GW552771], the “%Inh” value was 0%. In the case of `Cc1ccc(S(=O)(=O)Nc2ccc(Nc3nccc(Nc4cccc5[nH]ncc45)n3)cc2)cc1` [GSK581271], the “%Inh” value is reported as 6%. `COc1cccc(-c2ccc3c(NC(=O)C4CC4)n[nH]c3n2)c1` [SB-710903] was tested, and the “%Inh” value was 0%. `O=C(Nc1cccc(-c2nn3ccccc3c2-c2ccnc(Nc3cccc(C(F)(F)F)c3)n2)c1)c1c(F)cccc1F` [GSK292658] was tested, and the “%Inh” value was 8%. For `Cl.Cl.NCC(NCc1ccc(-c2ccnc3[nH]ccc23)s1)c1ccccc1` (centres unmarked) [GSK1321565], the “%Inh” value was 94.2%. For `CCn1c(-c2nonc2N)nc2c(C#CC(C)(C)O)nc(OC[C@H](N)c3ccccc3)cc21` [GSK943949], the “%Inh” value was 92.1%. For `COCCOCCOc1cc2ncc3c4ccc(C#N)cc4[nH]c3c2cc1OC`, the “%Inh” value was 0%. `Clc1ccc(-c2nn3ncccc3c2-c2ccnc(Nc3ccc4c(c3)OCCO4)n2)cc1` [GW829116] was tested, and the “%Inh” value was 0%. In the case of `COc1cccc(NC(=O)NC2CCN(c3ccnc(Nc4cc(OC)c(OC)c(OC)c4)n3)C2)c1` (centres unmarked) [GSK1379763], the “%Inh” value is reported as 28%. With `COc1cccc(C(=O)Nc2cccc(Oc3ccc4nc(NC(=O)C5CC5)cn4n3)c2)c1` the “%Inh” value was 2%. For `CN(C)Cc1ccc(-c2ccc3c(Nc4ccc(Oc5ccccn5)cc4)ccnc3c2)o1` [GW567148], the “%Inh” value was 22%. For `Nc1ncc(-c2cccnc2)c2scc(-c3ccc4c(c3)CCN4C(=O)Cc3ccccc3)c12` [GSK683281], the “%Inh” value was 23%. For `COc1ccc(Nc2nccc(NCCNC(=O)c3cc4ccccc4s3)n2)cc1` [GSK1379896], the “%Inh” value was 16%. For `O=C(Nc1n[nH]c2nc(-c3ccc(O)cc3)ccc12)C1CC1` [SB-710363], the “%Inh” value was 0%. For `O=C(Nc1cccc(-c2nn3ccccc3c2-c2ccnc(Nc3cccc(F)c3)n2)c1)c1c(F)ccc(F)c1Cl` [GSK357952], the “%Inh” value was 22%. With `CN1CCN(Cc2cccc(-c3ccc4c(Nc5ccc(Oc6ccccc6)cc5)ccnc4c3)c2)CC1` [GW578342] the “%Inh” value was 6%. In the case of `COc1cc(Nc2nccc(N3CCC(NC(=O)Nc4cccc(C(C)=O)c4)C3)n2)cc(OC)c1OC` (centres unmarked) [GSK1379753], the “%Inh” value is reported as 37%. With `c1ccc(Oc2ccc(Nc3ccnc4cc(-c5ccc(CNCCN6CCOCC6)o5)ccc34)cc2)nc1` [GW567145] the “%Inh” value was 0%. With `CC(C)c1nc(-c2cccc(NS(=O)(=O)c3c(F)cccc3F)c2F)c(-c2ccnc(Nc3ccc(N4CCOCC4)nc3)n2)s1` [GSK2008607] the “%Inh” value was 0%. `C[C@@H](Oc1cc(-n2cnc3cc(-c4ccnc(NCCS(C)(=O)=O)c4)ccc32)sc1C(N)=O)c1ccccc1Cl` [GSK907232] was tested, and the “%Inh” value was 0%. `Cn1cc(-c2[nH]c3cc(NC(=O)[C@H](N)C4CCCCC4)cc4c3c2C=NNC4=O)cn1` was tested, and the “%Inh” value was 89%. For `CCS(=O)(=O)c1ccc(OC)c(Nc2nccc(-c3c(-c4cccc(NC(=O)c5c(F)cccc5F)c4)nn4ncccc34)n2)c1` [GSK326180], the “%Inh” value was 18%. In the case of `Cl.NC(=O)c1cccc(Nc2nccc(Nc3ccc(Oc4c(Cl)cccc4Cl)c(Cl)c3)n2)c1` [GW659009], the “%Inh” value is reported as 0%. For `Nc1ncc(-c2ccc3nccc(-c4ccncc4)c3c2)cc1S(=O)(=O)N1CCOCC1` [GSK1627798], the “%Inh” value was 11%. In the case of `Cn1cc(-c2ccc3c(c2)CCN3C(=O)Cc2cccc(Cl)c2)c2c(N)ncnc21` [GSK2606590], the “%Inh” value is reported as 21%. In the case of `CC(C)(C)c1ccc2nccc(Nc3cccc(O)c3)c2c1` [GW856795], the “%Inh” value is reported as 0%. For `CC(=O)Nc1nc2cnc(Nc3cc(NC(=O)c4cccc(C5(C#N)CC5)c4Cl)ccc3C)nc2s1`, the “%Inh” value was 19%. `COc1cc(Nc2nccc(N3CCC(NC(=O)c4cc5ccccc5s4)C3)n2)cc(OC)c1OC` (centres unmarked) [GSK1379760] was tested, and the “%Inh” value was 24%.
